Bioassay records: PubChem, National Center for Advancing Translational Sciences (NCATS)
CHX counter = counter-screen for Shiga toxin inhibitors: cycloheximide protein synthesis inhibition | cell reporter, cycloheximide protein synthesis inhibition counterscreen | max response, % | 300,000 tested, 12% active | AID 2314; in the data active means max response mostly above about 13%, no sharp cut-off; inactive means mostly below about 14%; further: read at 38.3 µM for the half of the compounds with a filed dose; 0% is about no effect
NS1 function inh = inhibitors of influenza NS1 protein function; Potency, µM (titrated, usually from 46.1 µM), for inactives: at the top dose activity, positive = more growth; AID 2326; 270,000 tested, 0.4% active; calls by dose curve; further: potency means the concentration at half of the fitted maximal effect; actives are rising curves; nearly all actives have a fitted effect of over 50% in size
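A cell-based growth assay was used: compounds that relieve NS1-induced slow growth of budding yeast raise OD600. Assay medium was yeast nitrogen base with ammonium sulphate and -URA supplement, pH 6.0, with 2% galactose.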
Shiga inhibitor = blocks Shiga toxin action in Vero cells | 290,000 tested, 9.2% active | Vero cells, Shiga toxin protein synthesis inhibition reporter | inhibition, % at 38.7 µM; in the data active means inhibition mostly above about 28%, no sharp cut-off; inactive means mostly below about 43%; further: 0% is about no effect
Giardia FBPA inh = Giardia lamblia aldolase inhibition; A8B2U2; purified Giardia FBPA; Potency, µM (highest dose often 59.6 µM), for inactives: at the top dose activity, negative = inhibition, actives largely listed as inhibitors; 290,000 tested, 0.71% active; AID 2451; further: potency means the concentration at half of the fitted maximal effect; on the % scale 0 is the no-effect control and ±100 the full control effect; nearly all actives have a fitted effect of over 55% in size
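40 nM FBPA preincubated 10 min at RT with compound (up to 57.5 uM final), then substrate plus GAPDH/TPI/NAD/arsenate coupling and diaphorase/resazurin added. Fluorescence read after 20 min at RT, 525/598 nm.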
LmPK inh = blocks Leishmania mexicana pyruvate kinase activity; Q27686; purified LmPK, Kinase-Glo ATP luminescence, 1 h; Potency, µM (titrated, usually from 57.5 µM), for the others: at the top dose activity change, negative = inhibition, actives largely listed as inhibitors; 290,000 tested, 0.37% active; further: potency means the concentration at half of the fitted maximal effect; on the % scale 0 is the no-effect control and ±100 the full control effect
Target sequence (Q27686 whole entry, looked up): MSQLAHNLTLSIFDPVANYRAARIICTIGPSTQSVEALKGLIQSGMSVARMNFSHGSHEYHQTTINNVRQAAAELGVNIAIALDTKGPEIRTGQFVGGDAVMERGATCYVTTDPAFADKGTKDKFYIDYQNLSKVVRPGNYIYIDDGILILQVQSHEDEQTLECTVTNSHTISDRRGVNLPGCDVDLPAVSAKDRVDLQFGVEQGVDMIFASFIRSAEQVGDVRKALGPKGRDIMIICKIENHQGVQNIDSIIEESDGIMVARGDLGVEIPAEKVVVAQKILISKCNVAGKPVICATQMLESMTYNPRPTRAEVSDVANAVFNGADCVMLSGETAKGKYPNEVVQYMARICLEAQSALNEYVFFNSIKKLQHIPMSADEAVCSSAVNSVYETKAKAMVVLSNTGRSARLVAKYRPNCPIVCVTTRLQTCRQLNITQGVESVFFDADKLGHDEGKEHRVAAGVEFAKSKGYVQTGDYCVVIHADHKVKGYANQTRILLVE
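Purified LmPK (0.1 nM) converted ADP (0.1 mM) to ATP with PEP (0.5 mM) in imidazole buffer pH 7.2 with KCl and MgCl2, 1 h at room temperature. ATP was read by Kinase-Glo luminescence; data normalized to uninhibited and no-enzyme controls.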
An asterisk follows results filed as active; ? = inconclusive; . = no result shown; + = active, no number; [ ] = another dose, or the depositor's remark. Rows were chosen to be rich in hits. Some 14% of all compounds tested hit in one or more screens of this group. Unless noted, the call rests on the fitted dose curve; in most records, active means well fitted curve in the direction sought with a large enough effect; inconclusive means small, poorly fitted or top-dose-only effect, or another doubt; inactive means no such curve, though single readings can be large; an effect the other way counts as inactive or inconclusive.

SMILES	CHX counter	NS1 function inh	Shiga inhibitor	Giardia FBPA inh	LmPK inh
O=C(Cc1coc2ccc3ccccc3c12)N1CCc2ccccc21	-4	12%	-9	6%	3%
COP1(=O)CC(O)C(O)C(COCc2ccccc2)O1 (stereo unspecified)	0	.	2	5%	.
O=C(NN=C1CCCC1)c1ccc([N+](=O)[O-])cc1	8	.	28	-3%	2%
O=C(O)[C@H](Cc1cnc[nH]1)N1C(=O)c2ccccc2C1=O	.	-1%	.	.	.
C=CCc1ccc(OCCCN2CCCC(C)C2)c(OC)c1 (stereo unspecified)	22*	-86%	20	-24%	-10%
O=C(COC(=O)C1CC(=O)N(Cc2ccco2)C1)c1ccc(OC(=O)c2ccco2)cc1 (stereo unspecified)	10*	10%	26	-16%	4%
Cc1cccc(NC(=O)Nc2ccccc2)n1	23*	-2%	43*	-3%	1%
CCOc1ccccc1NC(=O)COC(=O)C1CC(=O)N(c2c(C)cccc2C)C1 (stereo unspecified)	0	5%	-6	6%	-2%
CSC1=N/C(=C\c2ccc(F)cc2)C(=O)S1	8	-20%	-17	-5%	1%
Cc1ccc(S(=O)(=O)Cc2ccc(C(=O)NC3CCCCCC3)o2)cc1	-2	-16%	-8	.	0%
Cc1ccc(S(=O)(=O)N2CCC(NC(=O)c3cccnc3)CC2)cc1Cl	-3	2%	-7	.	-4%
Cc1ccc(NC(=O)C2CCN(c3cnccn3)CC2)cc1C	-1	-5%	-11	0%	0%
CC1=CC(C)(C)Nc2ccc(CSc3ccccc3)cc21	.	9%	.	.	.
CC1=NN(c2nc(-c3ccc(C)cc3)cs2)C(=O)C1N=Nc1ccc2ccccc2c1 (stereo unspecified)	18*	16%	72	8%	2%
O=C(Nc1nc(-c2ccc3c(c2)OCCO3)cs1)c1ccc(S(=O)(=O)N2CCCCC2)cc1	-2	6%	3	-6%	-1%
COc1ccccc1NC(=O)c1ccc(CN2CCOCC2)cc1	10	-1%	13	-3%	0%
Cn1cccc1/C=C1\SC(=O)N(c2ccccc2)C1=O	52*	2%	63*	3%	0%
Cc1ccc2nc(N(CCN(C)C)C(=O)c3ccc4ccccc4c3)sc2c1	24	-19%	17	-27%	-1%
CCCc1ccc(S(=O)(=O)N2CCN(Cc3ccco3)CC2)cc1	6	-26%	11	1%	1%
CCC1=C2CC[C@H]3C(=O)N(CC(=O)OC)C(=O)[C@H]3[C@H]2[C@@]2(C)C(=O)N(Cc3ccccc3)C(=O)N2C1=O	.	.	.	1%	.
CC(C)C(=O)OCC(=O)NCc1ccccc1Cl	29*	.	28	4%	5%
Cc1cc(C)c2c(N)c(C(=O)Nc3cccc(C)c3C)sc2n1	12*	3%	8	-3%	3%
CNc1ccc(Br)cc(C(=O)/C=C/c2cccc(OC)c2)c1=O	13*	16%	-35	?	1%
Cc1nc2ccc(NC(=O)N3CCN(c4ccccn4)CC3)cc2s1	7	-14%	70	-5%	3%
CC1CCCCN1CCn1c(=S)[nH]c2cc3c(cc2c1=O)OCO3 (stereo unspecified)	6	.	16	-16%	12%
SMILES	CHX counter	NS1 function inh	Shiga inhibitor	Giardia FBPA inh	LmPK inh
O=c1ccc2ccccc2[nH]1	-5	.	2	?	.
O=C(NCCN1CCOCC1)c1sc2ccccc2c1Cl	23*	-8%	66	1%	-6%
CCc1ccc(/C=N/N2CCN(c3ccccn3)CC2)cc1	37*	12%	68*	7%	3%
Cc1ccc(/C=N/NC(=O)c2ccc3c(c2)OCCO3)s1	38*	-31%	55*	-14%	-26%
N#CCCSc1ccccc1NC(=O)c1cc(=O)c2ccccc2o1	14	-16%	-3	15%	13%
NC(=O)C1CCN(C(=O)COc2ccc(Nc3ccccc3)cc2)CC1	0	-3%	26	-14%	-3%
O=C(Nc1cnc2ccccc2c1)c1ccco1	33*	-107%	68*	-6%	?
CN(CCOc1ccccc1)C(=O)CCc1c[nH]c2ccccc12	13	-7%	4	0%	0%
COc1ccc(NS(=O)(=O)c2ccc3oc(Nc4ccc5c(c4)OCCO5)nc3c2)cc1	30*	1%	+	-2%	-2%
C[C@@H](N1CCOCC1)[C@@](O)(c1ccccc1)c1ccccn1	.	3%	.	.	.
C/C(=N\Nc1nc(N2CCOCC2)nc(N2CCOCC2)n1)c1cccs1	-4	.	-6	1%	4%[11.5 µM]
Cc1cccc(CSc2ncnc3ccccc23)c1	22*	.	62*	-1%	9%
Cc1ccn2cc(C(=O)Nc3ccc4c(c3)OCCO4)nc2c1	40*	-65%	60*	0%	-15%
O=C(Nc1ccc2c(c1)OCCO2)c1c(F)c(F)c(F)c(F)c1F	17*	-4%	45	-3%	7%
COC(=O)/N=C(/Cc1ccc(OC)cc1)c1ccc(OC)cc1	18*	-25%	56*	-8%	?
Cc1ccc(NC(=O)C2=NNC(=O)CC2)cc1F	35*	-3%	60*	4%	-3%
CC(Nc1ccc2c(c1)OCCO2)C(=O)Nc1ccc2c(c1)OCO2 (stereo unspecified)	18	.	36	1%	2%
CC(C)COc1ccc(-c2cc(C(=O)NN)[nH]n2)cc1	27*	14%	86	0%	-3%
Cc1cc2ccccn2c1C(=O)Nc1cccc(Cl)c1	53*	.	75*	-13%	1%
O=C(CNc1ccccc1F)Nc1cccc2ccccc12	-2	4%	27	1%	0%
COc1ccc(CNC(=O)CSc2nc3cccnc3s2)cc1	15*	-5%	17	2%	-1%
O=C(NCCc1cccs1)C1CC(c2ccccc2[N+](=O)[O-])=NO1 (stereo unspecified)	16*	1%	74*	6%	-5%
CCCCCOC(=O)c1ccc(NC(=O)c2ccco2)cc1	36*	-82%	68*	-3%	0%
COc1cccc(C(C)N(C)Cc2nc(COc3ccccc3)no2)c1 (stereo unspecified)	-4	-13%	25	2%	-1%
O=C(NCc1ccco1)c1sc2ccccc2c1Cl	25*	-8%	84*	0%	1%
Cn1nc(C(=O)Nc2nc3ccccc3[nH]2)ccc1=O	46*	.	84*	-15%	-28%
COC(=O)Cc1csc(N)n1	-1	-2%	22	-18%	2%
O=C(O)C1CCCN(S(=O)(=O)c2ccc(-c3ccc(=O)[nH]n3)s2)C1 (stereo unspecified)	-1	-9%	-6	.	-5%
O=C(NCc1ccco1)c1sc2cc(Cl)ccc2c1Cl	34*	-8%	58*	0%	5%
Cc1cccc(NC(=O)CSc2nc3ccccc3nc2N2CC(C)OC(C)C2)c1 (stereo unspecified)	11*	-6%	11	-4%	0%
